Screening results from PubChem.
Abeta yeast res = qHTS for compounds that reverse cellular toxicity of Amyloid beta (A-beta) peptide in yeast: Primary Screen; Potency, µM (highest dose often 46.1 µM), hits mostly activators; actives 0.063% (n = 410,000); AID 1347071, 2019; yeast expressing A-beta42, growth rescue, OD600, 48 h; response scale: 0% DMSO, 100% iron-clioquinol control; also: nearly all actives have a fitted effect of over 55% in size
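Yeast growth medium received pinned compounds, then yeast cells expressing toxic A-beta were added; plates incubated at 30 C for 48 hr. Growth read as absorbance at 600 nm, normalized to DMSO and equimolar FeCl3 plus clioquinol controls.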
TDP-43 yeast inh = qHTS of TDP-43 Inhibitors. actives 1.8% (n = 410,000). TDP-43 expressing yeast growth rescue, BacTiter-Glo, 24 h. Potency, µM (doses to about 46.1 µM), without a hit: at the highest dose growth rescue (activation), hits mostly activators; also: % of control where 0% means no effect; nearly all actives have a fitted effect of over 50% in size
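Readout is BacTiter-Glo luminescence of cell growth, so inhibitors register as activators. TDP-43-expressing yeast at OD600=0.02 in galactose medium, after raffinose pregrowth to mid-log, were incubated with compound for 24 hr at 30 deg C.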
FUS yeast rescue = qHTS for Suppressors of FUS Proteinopathy: Primary screen using FUS-linked yeast assay | S. cerevisiae FUS-expressing, growth rescue, OD600, 24 h | Potency, µM (series often up to 76.6 µM), hits mostly activators | actives 0.24% (n = 390,000) | AID 1347120, 2019;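 also: plate controls were DMSO vehicle for no effect and reference control for full effect; nearly all actives have a fitted effect of over 55% in size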
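Cultures pregrown in 2.5% raffinose medium are shifted to minimal medium containing 2% galactose to express toxic FUS. Compounds are tested at several concentrations. After 24hr at 30C, growth is quantified at 600 nm absorbance.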
aSyn yeast inh = qHTS of alpha-syn Inhibitors; Yeast expressing alpha-synuclein, growth rescue, BacTiter-Glo, 24 h; Potency, µM (top dose mostly 46.1 µM), for the others: at the top dose growth rescue (activation), hits mostly activators; actives 0.14% (n = 370,000); also: % of control where 0% means no effect; nearly all actives have a fitted effect of over 65% in size
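Screening used galactose-induced yeast with toxic alpha-synuclein levels, exposed to compound for 24 hr at 30 deg C. Cell growth, read with BacTiter-Glo luminescence, gave the measured signal.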
* marks the source's active call; other numbers are inactive results; i = inactive; u = inconclusive; x = no result given; [ ] = remark or other dose. This is a sample that favours compounds with a hit; in the whole collection about 2.1% have one here. Calls follow the shape of the dose curve; as a rule, active = well fitted curve in the direction sought with a large enough effect; inconclusive = small, poorly fitted or top-dose-only effect, or another doubt; inactive = no such curve, though single readings can be large; an effect the other way counts as inactive or inconclusive. Potency is read from the fitted curve at half-maximal effect.

SMILES | Abeta yeast res | TDP-43 yeast inh | FUS yeast rescue | aSyn yeast inh
O=C(CSc1c2c(nc3cc(Cl)ccc13)CCCC2)N1CCN(c2ccccc2F)CC1 | i | 35.5µM* | i | x
Nc1c(Cl)cc(/C=C2\C=Cc3ccccc32)cc1Cl | x | x | x | -27.8%
Cc1ccc(NC(=O)CSc2nnc(-c3ccco3)c(-c3ccco3)n2)cc1 | i | -3.1% | u | 8.1%
CCCCCC1CCC(c2n[nH]c(=S)n2C)CC1 (stereo unspecified) | u | 14.1µM* | i | 8.3%
Cc1onc(-c2ccccc2)c1C(=O)OCC(=O)c1ccccc1 | i[9.22 µM] | 18.3% | i | 6.0%
COc1ccc(-c2nc(Cn3c(SCc4ccccc4F)nc4cccnc43)c(C)o2)cc1 | i | 31.6µM* | i | x
Cc1ccc(NC(=O)C2CCCN2S(=O)(=O)c2cccc3nsnc23)c(Br)c1 (stereo unspecified) | i | 20µM* | i | x
Cc1cc(N2CCN(c3ccccc3)CC2)nc(-c2ccccc2O)n1 | i | 17.8µM* | i | -1.9%
COc1ccc2c(c1)CCC/C2=N/OC(=O)c1ccccc1OC | i | 15.8µM* | i | -10.0%
CCCC1CCC2(CCC(=O)N2CCSc2ccccc2)CC1 (stereo unspecified) | x | x | i | x
CNC(=S)/N=C/NOCc1ccc(Cl)cc1Cl | i | 10µM* | i | -21.1%
Cc1ccc(/C=C/C(=O)N2CCC(c3nc4ccccc4o3)CC2)cc1 | i | 5.7% | i | x
CC(=O)O/N=C1\C(=O)N(Cc2ccc(C)cc2)c2ccccc21 | i | 18.3% | i | 21.0%
O=C(NCc1ccccn1)c1cc(-c2ccccc2Cl)nc2ccccc12 | i | 20µM* | x | 5.3%
Cn1nc(C(=O)NCc2ccccc2)c2c1-c1ccccc1SC2 | i | 20µM* | i | x
O=C1CC(c2ccccc2)Sc2ccccc2N1 (stereo unspecified) | i | 11.2µM* | i | x
CC(=O)c1cccc(NC(=O)C2CCCN2S(=O)(=O)c2ccccc2C(F)(F)F)c1 (stereo unspecified) | i | 13.0% | i | -6.5%
CCN1C=C(Cc2ccc(OC)cc2)C2=C(C1)C(c1ccc(OC)cc1)C(C#N)=C(N)O2 (stereo unspecified) | i | -4.6% | 35.5µM* | 1.8%
O=C(Nc1ccc(Cl)c([N+](=O)[O-])c1)c1ccncc1 | i | -4.6% | x | -0.4%
COC(=O)[C@]12C[C@H](CC(=O)N3CCN(C(=O)C4CC4)CC3)C(=O)N(Cc3cccc4ccccc34)C1=C[C@H](C1CCCC1)O[C@@H]2C | x | x | 20µM* | x
C=CCN1[C@H](C#N)[C@@H](c2ccccc2)[C@H]1CO | x | x | i | x
CCOc1ccccc1C(=O)Nc1ccc2nc(C)[nH]c(=O)c2c1 | x | x | i | x
Cc1ccc(SCC(=O)O/N=C(\N)c2cccnc2)cc1 | i | 10µM* | i | 0.6%
O=C(NCCc1nc2ccccc2n1C/C=C/c1ccccc1)C1CCCCC1 | x | x | i | x
Cc1nn(-c2ccccc2)c2c1N(CCCC(=O)NCc1ccccc1)C(=O)CS2 | i | u | i | x
SMILES | Abeta yeast res | TDP-43 yeast inh | FUS yeast rescue | aSyn yeast inh
O=C(c1ccc2c(c1)OCCO2)N(Cc1cccnc1)c1nc2c(Cl)cccc2s1 | i | 22.4µM* | i | x
Cc1cc(N2CCN(C(=O)c3cccs3)CC2)c(F)cc1[N+](=O)[O-] | i | 12.6µM* | i | 6.7%
Cc1ccc(-n2c(SCc3cccc(F)c3)nc3sc4c(c3c2=O)CCCC4)cc1 | x | x | i | x
O=C(Oc1cccc(/C=N/Nc2nc(N3CCOCC3)nc(N3CCOCC3)n2)c1)c1ccco1 | i | 1.5% | i | 0.8%
C[C@H](CO)N1C[C@H](C)[C@@H](CN(C)Cc2ccc(-c3ccccc3)cc2)Oc2c(NS(=O)(=O)c3ccccc3)cccc2C1=O | i | 10.7% | 22.4µM* | 17.0%
S=C1SCN(Cc2cccnc2)CN1Cc1ccccc1 | i | 25.1µM* | i | -9.9%
CCOC(=O)Cn1c2ccc(C)cc2c2nc(C)sc21 | i | 15.8µM* | i | -8.4%
CC(C)c1ccc(S(=O)(=O)NCc2ccc3c(c2)OCO3)cc1 | i | 11.2µM* | i | 14.8%
Cn1ccc2c(-c3ccc(C(F)(F)F)cc3)cc3c(c21)C1CCC3O1 (stereo unspecified) | u | 8.91µM* | i | -23.5%
CCOC(=O)N1CCN(c2nc(C)c3c(n2)CC(C)CC3=O)CC1 (stereo unspecified) | i | 20µM* | i | 0.9%
Cc1nc2ccc(NC(=O)Cc3ccc(Br)cc3)cc2s1 | i | -17.1% | i | -15.9%
COc1ccc(-n2nc([N+](=O)[O-])c(=NCCC3=CCCCC3)n2O)cc1 | i | 20µM* | i | 8.5%
CCOC(=O)CCCNC(=O)O[C@@H]1CC[C@@]23CCCN2C(=O)CCC[C@H]3C1 | x | x | i | x
COc1ccccc1NC(=S)NCCc1ccc(Cl)cc1 | i | 15.8µM* | i | 6.0%
Cc1ccc(NC(=O)COC(=O)c2c(-c3ccccc3)noc2C)cc1 | i | 14.7% | i | 4.3%[1.84 µM]
Cc1ccc(N2C(=O)CC(Sc3ccccc3C(=O)O)C2=O)cc1 (stereo unspecified) | i | u | x | 14.1%
C=CCc1cccc(/C=N/NC(=O)c2ccccc2OC)c1O | i | 15.8µM* | i | 2.2%
CCC(=O)N1CCc2cc(Br)cc(S(=O)(=O)N3CCCC(C(=O)NCc4ccccc4)C3)c21 (stereo unspecified) | i | -7.3% | u | x
CCc1ccccc1NC(=O)CSc1ncc(S(=O)(=O)c2ccccc2)c(=O)[nH]1 | i | 6.8% | i | 3.98µM*
COc1cc(/C=C/c2nc(C#N)c(N3CCCCCC3)o2)cc(OC)c1OC | i | 23.0% | i | x
CC1COCC(C)N1S(=O)(=O)c1ccc2c(c1)CCN2C(=O)C1CCC1 (stereo unspecified) | x | x | i | x
O=c1c2sc(-c3ccccc3)cc2nc2n1CCCCC2 | i | 11.2µM* | i | 9.1%
COc1ccc(CCNC(=O)CSc2cn(CCNC(=O)c3ccccc3F)c3ccccc23)cc1OC | i | 5.0% | u | x
Cc1ccc(-c2onc(C)c2C)cc1S(=O)(=O)N1CCCCC1 | i | 22.4µM* | i | x
CN(C(=O)c1ccc(-c2nn(C)c(=O)c3ccccc23)cc1)c1ccccc1 | i | 14.1µM* | i | x
SMILES | Abeta yeast res | TDP-43 yeast inh | FUS yeast rescue | aSyn yeast inh
CCOc1ccc(N/C=C/C(=O)c2ccc(OC)c(OC)c2)cc1 | i | 15.8µM* | i | u
CCCC(=O)NC1=C(Cl)C(=O)c2ccccc2C1=O | i | -90.7% | x | -82.9%
CCCCC(=O)N(C)c1c(CC)nc2c(OCC(=O)c3ccc(Cl)cc3Cl)cccn12 | i | 5.5% | 31.6µM* | -11.4%
CCOC(=O)c1ccc(Oc2nc(NC(C)(C)C)nc(N(C)C)n2)cc1 | i | 22.4µM* | i | -14.7%
O=C(CCC(=O)OCc1ccc(Br)cc1)Nc1ccccc1 | i | 7.08µM* | i | 3.5%
O=C1c2cccnc2-c2ncccc21 | i | 2.2% | i | -11.9%
O=C(c1ccccc1)c1ccccn1 | i | -1.1%[0.397 µM] | i | 3.3%
Cc1ccc(S(=O)(=O)N(C)CC(=O)O/N=C(\N)c2cccnc2)cc1 | i | 13.4% | x | 1.5%
CC(C)(Oc1ccc(Cl)cc1)C(=O)NNC(=O)c1ccc(Br)o1 | i | 14.1µM* | i | 1.8%
Cc1nc(Cl)sc1C(=O)Nc1cccc(Cl)c1 | i | 14.1µM* | i | 15.6%
CC(C)Oc1ccc(S(=O)(=O)N2CCCCCC2)c2ccccc12 | x | x | i | x
O=C(NCc1ccc2c(c1)OCO2)c1cc([N+](=O)[O-])ccc1N1CCCCC1 | i | 20µM* | x | 8.7%
Cc1cc(N)n2ncc(-c3ccc(Cl)cc3)c2n1 | i | 8.91µM* | i | -11.7%
